Screens (PubChem)
A selection: hits, their analogues and other compounds. The true share with any hit is near 14%.
Pf growth 96h: P. falciparum growth inhibition at 96 hour, primary screen for plastid delayed-death inhibitors; actives 6.9% (n = 320,000); P. falciparum luciferase reporter growth, 96 h; Potency, µM (top dose mostly 28.7 µM), inactives show at the top dose activity change, negative = inhibition, hits mostly inhibitors; also: potency is read from the fitted curve at half-maximal effect
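Luminescence readout: decreased luciferase signal marks inhibited growth of reporter-expressing P. falciparum in infected red cells (2% hematocrit, 0.05% parasitemia final), exposed to compound two generations (96 h, 37 C, 5% CO2).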
Sm TGR block: blocks Schistosoma mansoni thioredoxin glutathione reductase | Q962Y6 | purified TGR, DTNB reduction, TNB absorbance 405 nm | Potency, µM (doses to about 114 µM), inactives show at the highest dose activity change, negative = inhibition, most hits filed as inhibitors | actives 3% (n = 360,000); also: potency is read from the fitted curve at half-maximal effect; nearly all actives have a fitted effect of over 60% in size
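TGR 20 nM + NADPH 100 uM (dispensed conc.), cpd preinc 15 min RT; start with NADPH (500 uM addition) then DTNB (15 mM addition). Kinetic TNB absorbance, 405 nm filter. Four-parameter Hill fit across titration.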
Pf growth 48h: inhibits P. falciparum growth in the first generation, 48 h. actives 5.9% (n = 310,000). Potency, µM (highest dose often 28.7 µM), for the others: at the top dose activity change, negative = inhibition, actives largely listed as inhibitors. AID 504832. P. falciparum luciferase growth in erythrocytes, 48 h; also: potency is read from the fitted curve at half-maximal effect
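Luciferase-expressing parasites in RBCs, 2% Hct / 0.1% parasitemia final; RPMI 1640 + 0.5% Albumax; 37 C, 5% CO2, one generation; luminescence read-out, lower signal = inhibition.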
HCMV antiviral: blocks human cytomegalovirus replication; actives 4.5% (n = 410,000); HFF cells, HCMV-luciferase reporter, 72 h; active compounds read low; activity change, negative = inhibition, % at 57.5 µM; in the data active = activity change below about -60%; inconclusive = no clear call, values can overlap the other calls; inactive = above about -39%
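Steps: HFFs plated, 16 h 37C; compounds added; HCMV-luciferase added to MOI 1 PFU/cell; 72 h 37C; OneGlo reagent, 5 min room temperature; luminescence read, normalized to controls.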
FBPA Giardia inh: Giardia lamblia aldolase inhibition; purified Giardia FBPA; Potency, µM (doses to about 59.6 µM), without a hit: at the highest dose activity, negative = inhibition, actives largely listed as inhibitors; actives 0.71% (n = 290,000); AID 2451; also: potency is read from the fitted curve at half-maximal effect; nearly all actives have a fitted effect of over 55% in size
Target sequence (A8B2U2 whole entry, looked up): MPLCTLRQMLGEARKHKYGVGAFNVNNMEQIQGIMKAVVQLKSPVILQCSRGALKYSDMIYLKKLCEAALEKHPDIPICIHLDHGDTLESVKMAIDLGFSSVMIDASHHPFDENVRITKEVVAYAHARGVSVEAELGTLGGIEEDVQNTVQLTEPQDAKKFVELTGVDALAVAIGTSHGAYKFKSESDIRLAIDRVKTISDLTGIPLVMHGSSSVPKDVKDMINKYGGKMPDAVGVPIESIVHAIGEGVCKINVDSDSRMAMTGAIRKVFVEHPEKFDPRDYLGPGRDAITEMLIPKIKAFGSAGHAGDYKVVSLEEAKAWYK
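Giardia FBPA (40 nM reagent) was preincubated 10 min at RT with compound (up to 57.5 uM final), then substrate plus GAPDH/TPI/NAD/arsenate coupling system with diaphorase/resazurin was added; resorufin fluorescence (525/598 nm) was read after 20 min.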
Numbers without * were called inactive; ? = inconclusive; . = not tested or not shown; ! = not confirmed by another sample; [ ] = dose if it differs, or a comment. Unless noted, calls follow the shape of the dose curve; as a rule, active = well fitted curve in the direction sought with a large enough effect; inconclusive = small, poorly fitted or top-dose-only effect, or another doubt; inactive = no such curve, though single readings can be large; an effect the other way counts as inactive or inconclusive. % is scaled to controls: 0 for no effect and ±100 for the full control effect.

SMILES | Pf growth 96h | Sm TGR block | Pf growth 48h | HCMV antiviral | FBPA Giardia inh
CCc1ccc(CN2CCc3nc(Nc4ccc5c(c4)OCCO5)ncc3C2)cc1 | . | 13% | . | -36 | .
CC(=O)Nc1ccc(S(=O)(=O)NCCC(=O)NCc2ccco2)cc1 | . | . | . | 29 | .
COc1ccc(CCc2nnc(CCC(=O)NCc3cnc4ccccn34)o2)cc1 | 10µM* | 0% | 8% | -40 | 4%
O=C(c1ccc(F)cc1)C1CCN(C(=S)NCC2CCCO2)CC1 (centres undefined) | ? | 0% | 4% | -34 | 2%
Cc1ccc(CCNC(=O)C2CCN(S(=O)(=O)c3ccc4c(c3)NC(=O)C(C)S4)CC2)cc1 (centres undefined) | ? | -16% | ? | ? | -5%
Cc1ccc(C(=O)c2cnc3cc4c(cc3c2S(=O)(=O)c2ccccc2)OCCO4)cc1 | ? | -23% | 3.3µM* | -94* | -17%
O=C(NCCNCc1ccccn1)c1ccco1 | ? | . | -1% | 10 | -18%
O=C(c1ccccc1)n1nc(-c2ccc(Cl)cc2)nc1NCc1ccco1 | . | 5% | . | 64 | .
COc1ccc(OCC(=O)NC2CCCc3ccccc32)cc1 (centres undefined) | -4% | -9% | -11% | ? | 13%
S=C(Nc1ccccc1)Nc1nc2ccccc2n1CCOc1ccc(Br)cc1 | 4% | 1% | 3.3µM* | 55 | -15%
O=C(NCCc1ccc(Cl)cc1)c1ccc2c(c1)nc1n2CCOC1 | . | -10% | . | 40 | .
COCc1ccc([C@@H]2C[C@H]3CN(Cc4cccnc4)C(=O)[C@]34CCCN24)o1 | ? | 45µM* | 3% | -37 | -6%
Cn1c(-[n+]2c(-c3ccccc3)cc(-c3ccccc3)cc2-c2ccccc2)nc2cc([N+](=O)[O-])ccc21 | 3.3µM* | 45µM* | 13µM* | 9 | ?
Cc1ccc(OCCCCn2ccnc2C)c(C)c1 | -22% | -2% | ? | ? | ?
COc1cccc(N2C(=O)CC(Nc3ccc(N4CCOCC4)cc3)C2=O)c1 (centres undefined) | 29% | ? | 23% | . | -24%
O=C(CSc1nccn(-c2cccc(F)c2)c1=O)Nc1ccc(Cl)cc1F | 6% | -18% | 22% | 3 | -15%
C#CCOCCOCCOCCNc1nc(N2CCN(C(=O)CCCCCCCCCCNC(=O)[C@H](CCCCN)n3cc(CCO)nn3)CC2)nc(N2CCN(C(=O)CCCCCCCCCCNC(=O)[C@H](CCCCN)n3cc(CCO)nn3)CC2)n1 | 7.4µM* | 35µM* | 4.1µM* | . | .
O=C(NCC1CCCO1)c1nn2c(C(F)(F)F)cc(-c3cccs3)nc2c1Br (centres undefined) | 0% | -5% | -7% | -2 | -8%
COc1ccc(C2(C)NC(=O)N(CC(=O)Nc3ccc(Br)c(C)c3)C2=O)cc1OC (centres undefined) | 16% | 5% | 3% | 10 | -3%
Cc1c(C=C2C(=O)N(C)C(=S)N(C)C2=O)c2ccccc2n1CC(=O)NCC1CCCO1 (centres undefined) | 12µM* | ? | ? | 64 | .
Cc1cc(S(=O)(=O)N2CCOCC2)ccc1OCC(=O)NCc1ccccn1 | 11% | 4% | 13% | -14 | 10%
COc1cc(NC(=O)CNC(c2ccccc2)c2ccccc2)cc(OC)c1OC | ? | -8% | ? | -1 | 1%
COc1ccc(-c2cc(=O)oc3cc(OC(C)C(=O)NCc4ccccn4)ccc23)cc1 (centres undefined) | ? | 4% | ? | -11 | 19%
CCCC(NC(=O)c1c(C)noc1C)C12CC3CC(CC(C3)C1)C2 (centres undefined) | -26% | 9% | ? | -17 | 6%
CC1(C(=O)OCC(=O)Nc2nnc(-c3ccccc3)o2)CC1(Cl)Cl (centres undefined) | 1% | -2% | ? | -16 | .
SMILES | Pf growth 96h | Sm TGR block | Pf growth 48h | HCMV antiviral | FBPA Giardia inh
CCn1cc(C(=O)NCCc2ccc(Cl)cc2)c(=O)c2cc(S(=O)(=O)N(C)C)ccc21 | ? | -2% | ? | 37 | -4%
COc1ccc(-c2nc3c(Br)c(N)c(Br)cc3o2)cc1 | ? | 2% | 2.3µM* | 225 | ?
Cc1nc2c(C(=O)Nc3ccc(N4CCCC(O)C4)cc3)snc2c(=O)[nH]1 (centres undefined) | ? | -13% | 1.7µM* | 2 | -1%
COC(=O)c1ccc(S(=O)(=O)N(C2CCCCC2)C2CCCCC2)n1C | ? | 10% | 10µM* | -4 | 0%
Cn1cnnc1SCC(=O)Nc1ccccc1Sc1ccccc1 | ? | -4% | -22% | -63* | -4%
Cc1ccc(N2C(=O)N3[C@H](c4cccc(C)c4)[C@@H]4C(=O)N(Cc5ccccc5)C(=O)[C@@H]4[C@]3(C)C2=O)cc1 | -6% | -25% | ? | 5 | .
COc1ccc(CN2CCN(C(=O)CCC(=O)Nc3nnc(CC(C)C)s3)CC2)cc1F | -1% | -25% | ? | -65* | 12%
CCc1cccc(CC)c1N(COC)C(=O)Cn1c(C(C)O)nc2ccccc21 (centres undefined) | 9.3µM* | -9% | 0% | 7 | 27%
Cc1ccc(O)c(C(CC(=O)NCC2(c3ccccc3)CCCC2)c2ccccc2)c1 (centres undefined) | . | -3% | . | -99* | .
CN(C)c1ccc(/C=C(/C(=O)c2ccc(Cl)cc2Cl)n2cncn2)cc1 | 24% | -5% | ? | -37 | 3%
CCCSc1nsc(NC(=O)Nc2ccc(F)cc2F)n1 | ? | 7% | ? | -101* | -18%
Cc1ccc(OCC(=O)c2cc(C)n(C3CC3)c2C)c([N+](=O)[O-])n1 | ? | -34% | 13% | -64* | -2%
CC(=O)c1c(C)[nH]c(C(=O)OC(C)C(=O)Nc2ccc(C)c(S(=O)(=O)N3CCOCC3)c2)c1C (centres undefined) | 5.2µM* | -10% | 9.3µM* | -13 | .
CCOC(=O)c1nn(-c2cccc(C)c2)c2nnc(Cc3ccc(C)cc3)c(=O)n12 | 46% | 5% | 51% | 14 | 1%
COCCN(C(=O)CSc1n[nH]c(-c2ccc(OC)cc2)n1)c1c(N)n(Cc2ccccc2)c(=O)[nH]c1=O | 4% | 1% | ? | -13 | .
CCOC(=O)N=Nc1c2ccccc2c2nc3no[nH]c3nc12 | 19% | 58% | 1µM* | -100* | 1.6µM*
CN(Cc1ccccc1)S(=O)(=O)c1ccc(NC(=O)c2cc(=O)c3ccccc3o2)cc1 | . | -1% | . | -30 | .
O=C(O)CCc1ccc(-c2ccccc2)n1-c1cccc(Br)c1 | . | 16µM* | . | 25 | .
CCC(=O)Nc1ccccc1-c1nc2ccccc2n(CC(=O)c2ccc(Br)cc2)c1=O | . | 1% | . | 3 | .
Clc1ccc(C(c2ccc(Cl)cc2)n2cc[n+](CC(OCc3ccc(Cl)cc3Cl)c3ccc(Cl)cc3Cl)c2)cc1 (centres undefined) | ? | -35% | ? | -99* | -4%
c1ccc2c(SCc3cn4ccccc4n3)nncc2c1 | -8% | -11% | 35% | -60* | -17%
COc1ccccc1OCCCn1cc(C(=O)c2ccco2)c2ccccc21 | 17%[5.75 µM] | 1% | ? | 166 | 15%
